Most compounds without a hit are left out; they make up all but 6.2% or so of the library.
GRIN3A LBD mod: modulates the human NR3A ligand-binding domain | NR3A LBD differential scanning fluorimetry, Tm shift; 0% = protein alone, 100% = glycine-bound protein | Tm shift relative to glycine control, % at 25 µM | 340,000 tested, 2.5% active | AID 1259313;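 active means melting temperature shift of at least 10% of the positive control shift, at one fixed dose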
AI-2 QS modul: Vibrio harveyi AI-2 quorum sensing modulation; 300,000 tested, 0.4% active; activity change, % at 7.5 µM; Vibrio harveyi JMH597 AI-2 luminescence/OD600 ratio, 9 h; active compounds read low; strain lacks LuxN and CqsS sensors; 0 = neutral-control median; in the data active means activity change below about -75%, passing the limit was not always enough;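 further: luminescence divided by OD600 gain over 9 h not by final OD600 alone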
SUMO Mot1 rescue: SUMOylation pathway inhibition by Mot1-301 growth rescue; S. cerevisiae Mot1-301 growth rescue, ATP luminescence, 38.5C; percent above DMSO median, 100 means doubled; growth rescue, % at 18.8 µM; 320,000 tested, 1% active; AID 2716;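 active means every valid replicate shows activation above 250% relative to neutral control wells; inactive means the rest, any valid replicate at or below 250%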
AHR activator: activators of human aryl hydrocarbon receptor; activation, % at 5 µM; 320,000 tested, 2.5% active; P35869; AHR-responsive luciferase reporter cells, luminescence; in the data active means activation above about 47%
NTR1 agonist: NTR1 (human) agonism; P30989; NTR1-U2OS beta-arrestin-GFP spot imaging, agonist mode; activation, % at 20 µM; 330,000 tested, 0.17% active; AID 493036;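 active means activation at or above 40% of the spot to cytoplasm intensity ratio, with at least 20 cells analyzed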
Target sequence (P30989 whole entry, looked up): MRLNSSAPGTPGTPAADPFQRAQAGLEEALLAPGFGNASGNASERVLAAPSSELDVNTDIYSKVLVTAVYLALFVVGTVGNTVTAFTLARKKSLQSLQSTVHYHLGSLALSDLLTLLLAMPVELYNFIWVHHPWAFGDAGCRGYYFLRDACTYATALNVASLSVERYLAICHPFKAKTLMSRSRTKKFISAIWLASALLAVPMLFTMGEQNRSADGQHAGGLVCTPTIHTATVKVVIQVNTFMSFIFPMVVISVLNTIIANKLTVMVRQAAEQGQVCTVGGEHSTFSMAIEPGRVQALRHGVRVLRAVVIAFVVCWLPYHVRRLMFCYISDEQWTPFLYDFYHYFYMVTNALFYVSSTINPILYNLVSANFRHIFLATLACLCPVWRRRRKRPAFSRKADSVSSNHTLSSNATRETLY
H9c2 protect: modulators protecting cardiomyocytes from myocardial damage | H9c2 cardiomyocytes, H2O2 injury protection, ATPLite, 2 h | AID 588492 | 360,000 tested, 0.63% active | protection from H2O2 cell death, % at 20 µM;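 active means compounds giving at least 50% protection of heart cells from peroxide-induced death in the single-dose screen, raw or plate-pattern-corrected value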
Hits are given with their value; i = inactive; nt = not tested or not shown.

SMILES | GRIN3A LBD mod | AI-2 QS modul | SUMO Mot1 rescue | AHR activator | NTR1 agonist | H9c2 protect
CN(C)S(=O)(=O)c1ccc(C(=O)OCC(=O)NCc2ccccc2)cc1 | i | i | i | i | i | i
CCc1[nH]nc(C(=O)N/N=C/c2ccncc2)c1C | i | i | i | i | i | i
CC(=O)Nc1cccc2c1Cc1ccccc1-2 | 36 | i | i | i | i | i
COC(=O)c1[nH]c2ccccc2c1NC(=O)CNC1CCCCC1 | i | i | i | i | i | 86
COCc1nc(-c2ccc(-c3ccc(OC)cc3)nc2OC)no1 | 31 | i | nt | i | i | i
O=C(NCc1ccc(Cl)cc1)c1ccc(S(=O)(=O)N2CCCCC2)cc1 | i | nt | i | i | i | i
CC(C)(C)C1=Nn2c(nnc2-c2ccco2)SC1 | i | i | i | i | i | i
CCn1nc(C)c(/C=N/NC(=S)Nc2ccc(Cl)cc2Cl)c1C | i | i | i | 53 | i | i
COc1cccc(Nc2nc(-c3ccccc3O)nc3ccccc23)c1 | 32 | i | i | i | i | i
Cc1nc(N2CCN(c3ccccn3)CC2)c2c(C)c(C(=O)Nc3ccc(F)cc3F)sc2n1 | i | i | i | i | i | i
Cc1cc(C)nc(NC(=NCCc2c[nH]c3ccccc23)NC(=O)Nc2ccc(Cl)c(Cl)c2)n1 | 27 | i | nt | i | i | i
O=C(NC(=S)Nc1nc(-c2cccc([N+](=O)[O-])c2)cs1)c1ccccc1Cl | i | i | i | i | i | i
O=C(CNC(=O)C1CCCCC1)NCCCO | i | i | i | i | i | i
CCC(C)Nc1nc(-c2c[nH]c3ccccc23)cs1 (stereo not drawn) | i | i | i | i | i | i
O=C(NCCCn1ccnc1)Nc1ccc2c(c1)OCO2 | i | i | i | 50 | i | i
O=C(CCC(=O)OCC(=O)c1ccccc1)Nc1cccc(Cl)c1 | 24 | i | i | i | i | i
Cc1cnc(NC(=O)c2sc3ccccc3c2Cl)s1 | 20 | i | i | i | i | i
Cc1ccccc1/C=N/N1CCN(c2ccccc2)CC1 | 13 | i | i | 73 | i | i
CCNc1c([N+](=O)[O-])c(=O)oc2ccccc12 | i | i | i | i | i | i
Cc1nn(C)cc1/C=N/NC(=S)Nc1ccc(Cl)cc1Cl | 18 | i | i | i | i | i
O=C(CN1C(=O)NC2(CCCC2)C1=O)N1CCN(S(=O)(=O)c2ccccc2F)CC1 | 13 | i | i | i | i | i
CC1CCCCN1C(=O)COC(=O)C1CCN(S(=O)(=O)c2ccc(Cl)c(C(F)(F)F)c2)CC1 (stereo not drawn) | 21 | i | i | i | i | i
COc1ccc2nc3cc(Cl)ccc3c(Nc3cc(CN4CCCC4)c(O)c(CN4CCCC4)c3)c2n1 | nt | i | i | i | i | 50
COc1cccc(OCCn2cc(/C=N/NC(=O)c3ccncc3)c3ccccc32)c1 | i | i | i | i | i | i
O=C1CSC(=Nc2cc(Cl)ccc2Cl)N1 | 11 | i | i | i | i | i
SMILES | GRIN3A LBD mod | AI-2 QS modul | SUMO Mot1 rescue | AHR activator | NTR1 agonist | H9c2 protect
COc1ccc(Oc2coc3cc(O)ccc3c2=O)cc1 | i | -94 | i | nt | i | i
OCCNc1nc(-c2cccnc2)nc2ccccc12 | i | i | i | i | i | i
CCc1nc2ccccc2c2nc3ccccc3n12 | i | i | i | 51 | i | i
COc1ccc(NC(=O)CSc2nccn2Cc2ccco2)cc1 | i | i | i | i | i | i
CC(C)C(NC(=O)c1ccc(C(C)(C)C)cc1)C(=O)Nc1ccc(N2CCOCC2)cc1 (stereo not drawn) | i | nt | i | i | i | i
COc1ccc(/C=N\NC(=O)c2ccccc2[N+](=O)[O-])cc1COc1c(F)c(F)c(F)c(F)c1F | 10 | i | i | i | i | i
Cc1csc(N/N=C/c2ccc([N+](=O)[O-])cc2)n1 | i | i | i | i | i | i
Cc1cc(=O)[nH]c(SCC(=O)N2C(C)CCCC2C)n1 (stereo not drawn) | i | i | i | i | i | i
O=C(NCc1ccc2c(c1)OCO2)c1cc(COc2c(F)cccc2F)on1 | i | i | i | i | i | i
C[C@H]1CN([C@@H](C)CO)C(=O)c2cccc(NC(=O)Nc3ccc(C(F)(F)F)cc3)c2O[C@@H]1CN(C)Cc1ccc(Cl)c(Cl)c1 | 12 | nt | i | i | i | i
O=C1N/C(=C/c2ccc(N3CCOCC3)cc2)C(=O)N1Cc1ccc(F)cc1 | i | i | i | 51 | i | i
COc1ccc(C2=NN(C(=O)CSc3ncccn3)C(c3ccc(OC)cc3)C2)cc1 (stereo not drawn) | i | i | i | i | i | i
O=C(Nc1cccc(Cl)c1)c1cc(N=Nc2ccc([N+](=O)[O-])cc2Cl)ccc1O | 19 | i | i | i | i | i
NC(=O)C1CCN(CC(=O)Nc2cc(Cl)ccc2Oc2ccccc2)CC1 | i | i | 321 | i | i | i
CCOc1ccc(OCC)c(NC(=O)CN(c2ccc(OC)cc2)S(=O)(=O)c2c(C)noc2C)c1 | i | i | i | 58 | i | i
N#CC1=C(N)SC(N)=C(C#N)C1CCc1ccccc1 | i | i | i | 86 | i | i
Cc1cc(-c2nnc(CCC(=O)NCc3ccc(OC(F)(F)F)cc3)o2)no1 | i | i | i | i | i | i
O=C(Nc1cccc(/C=C/c2ccccn2)c1)c1ccc(-n2cncn2)cc1 | i | nt | i | i | i | 68.8
O=c1cc(-c2ccccc2)c2c(O)cc(O)cc2o1 | i | i | i | i | i | i
Cc1ccc(Nc2nc(-c3sc(NC(=O)c4cccc(Cl)c4)nc3C)cs2)cc1 | nt | i | i | i | i | nt
Cc1ccc(C)c(NC(=O)C(C)N2C(=O)c3ccccc3C2=O)c1 (stereo not drawn) | i | i | i | i | i | i
CCCCCCCCCc1nc2sc3c(c2c(=O)n1NC(=O)c1ccccc1[N+](=O)[O-])CC(C)(C)OC3 | 20 | i | i | i | i | i
CCC1CC(C(=O)Nc2ccccc2)C(=O)O1 (stereo not drawn) | i | i | 301.1 | i | i | i
Cc1cc(C(=O)NC(C)C2CCCO2)c(C)o1 (stereo not drawn) | i | i | i | i | i | i
COC(=O)C1=C2c3[nH]c4ccccc4c3CCN2C(=O)CC1 | i | i | i | 54 | i | i
O=C1N=c2ccc(Br)cc2=C1c1sc(=O)[nH]c1O | nt | i | i | 64 | i | nt
CCOc1cc2c(cc1OCC)CN(C(=O)c1cccc(S(=O)(=O)N3CCCC3)c1)CC2 | i | nt | i | i | i | i
O=C(NN1CCCCCC1)c1ccccc1F | i | nt | nt | nt | nt | i

Screens (PubChem BioAssay)
